# Measured values from ChEMBL document CHEMBL4513139, “CO-ADD screening of University of Strathclyde (UK) compounds”.
# Potency and affinity values are given separately.
# What was measured:
# Klebsiella pneumoniae = conditions: Concentration 32 ug.mL-1; ASSAY_TEST Inhibition of Bacterial Growth; detection method Absorption (OD600); MEDIA CAMHB; plate type 384well; NBS; CORNING #3640; time 18 hr
# Candida albicans = conditions: 32 ug/mL
# Cryptococcus neoformans = conditions: Concentration 32 ug.mL-1; ASSAY_TEST Inhibition of Fungal Growth; detection method Resazurin; Absorption (OD600-OD570); plate type 384well; NBS; CORNING #3640
compound,measurement,setting,value
CCOP(=O)(OCC)C(Cc1cn(Cc2cnc(C)nc2N)nn1)C(=O)O.O=C(O)C(F)(F)F (stereo not drawn),Inhibition,Klebsiella pneumoniae,-0.1%
same,Inhibition,Candida albicans,2.73%
same,Inhibition,Cryptococcus neoformans,-36.59%
